# Data published in the supplement of paper PMC12282887.
# ± gives the standard deviation of the averaged measurements.
# Assays:
# Assay in all cases: promoter activity interaction Z-score (Lux/OD deviation from empty-vector control); higher = stronger promoter induction by the compound
# [1] = tested on: E. coli BW25113 ompFp lux reporter
# Method in brief: (§1)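 Every compound was given at four 1:2 dilutions, in biological duplicates, to E. coli BW25113 carrying low-copy luxCDABE promoter reporters in wild-type or single-gene deletion backgrounds. Growth in 40 µl LB Lennox in 384-well plates at 37°C was followed by OD600 and luminescence readings every 30 min for 12 h, integrated over 0–8 h for wild type and 1–9 h for deletion strains, with wells below 10% of the median growth value excluded. Scores are Z-transformed residuals of growth-normalised luminescence fitted against a control.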
# [2] = tested on: E. coli BW25113 robp lux reporter
# Method in brief: as §1
# [3] = tested on: E. coli BW25113 soxSp lux reporter
# Method in brief: as §1
# [4] = tested on: E. coli BW25113 tolCp lux reporter
# Method in brief: as §1
# [5] = 0.25 µg/ml, genetic background: wild type
# [6] = 0.25 µg/ml, genetic background: ΔmarA
# [7] = 0.25 µg/ml, genetic background: Δrob
# [8] = 0.25 µg/ml, genetic background: ΔsoxS
# [9] = 0.49 µg/ml, genetic background: wild type
# [10] = 0.49 µg/ml, genetic background: ΔmarA
# [11] = 0.49 µg/ml, genetic background: Δrob
# [12] = 0.49 µg/ml, genetic background: ΔsoxS
# [13] = 0.062 µg/ml, genetic background: wild type
# [14] = 0.062 µg/ml, genetic background: ΔmarA
# [15] = 0.062 µg/ml, genetic background: Δrob
# [16] = 0.062 µg/ml, genetic background: ΔsoxS
# [17] = 0.12 µg/ml, genetic background: wild type
# [18] = 0.12 µg/ml, genetic background: ΔmarA
# [19] = 0.12 µg/ml, genetic background: Δrob
# [20] = 0.12 µg/ml, genetic background: ΔsoxS
smiles,measurement,setting,value
CN(C)c1ccc(O)c2c1C[C@H]1C[C@H]3[C@H](N(C)C)C(O)=C(C(N)=O)C(=O)[C@@]3(O)C(O)=C1C2=O [Minocycline],promoter activity interaction Z-score,[1]; [5],0.511 ± 0.43
same,promoter activity interaction Z-score,[1]; [6],-0.386 ± 0.46
same,promoter activity interaction Z-score,[1]; [7],0.978 ± 0.71
same,promoter activity interaction Z-score,[1]; [8],0.461 ± 0.59
same,promoter activity interaction Z-score,[1]; [9],1.65 ± 0.69
same,promoter activity interaction Z-score,[1]; [10],1.7 ± 0.75
same,promoter activity interaction Z-score,[1]; [11],1.71 ± 1.5
same,promoter activity interaction Z-score,[1]; [12],2.93 ± 0.19
same,promoter activity interaction Z-score,[2]; [13],-0.379 ± 0.35
same,promoter activity interaction Z-score,[2]; [14],-0.0848 ± 0.76
same,promoter activity interaction Z-score,[2]; [15],0.746 ± 0.51
same,promoter activity interaction Z-score,[2]; [16],-0.6221 ± 0.0048
same,promoter activity interaction Z-score,[2]; [17],0.195 ± 0.02
same,promoter activity interaction Z-score,[2]; [18],0.369 ± 0.11
same,promoter activity interaction Z-score,[2]; [19],0.83 ± 0.12
same,promoter activity interaction Z-score,[2]; [20],0.357 ± 0.091
same,promoter activity interaction Z-score,[2]; [5],0.736 ± 1.1
same,promoter activity interaction Z-score,[2]; [6],0.349 ± 0.033
same,promoter activity interaction Z-score,[2]; [7],1.12 ± 0.15
same,promoter activity interaction Z-score,[2]; [8],-0.142 ± 0.44
same,promoter activity interaction Z-score,[2]; [9],0.715 ± 0.67
same,promoter activity interaction Z-score,[2]; [10],0.586 ± 0.056
same,promoter activity interaction Z-score,[2]; [11],0.685 ± 1.6
same,promoter activity interaction Z-score,[2]; [12],0.64 ± 1.7
same,promoter activity interaction Z-score,[3]; [13],0.269 ± 0.16
same,promoter activity interaction Z-score,[3]; [14],-0.245 ± 0.04
same,promoter activity interaction Z-score,[3]; [15],0.0739 ± 0.0036
same,promoter activity interaction Z-score,[3]; [16],-0.185 ± 0.069
same,promoter activity interaction Z-score,[3]; [17],0.291 ± 0.56
same,promoter activity interaction Z-score,[3]; [18],0.0029 ± 0.014
same,promoter activity interaction Z-score,[3]; [19],-0.102 ± 0.055
same,promoter activity interaction Z-score,[3]; [20],0.203 ± 0.098
same,promoter activity interaction Z-score,[3]; [5],0.499 ± 0.44
same,promoter activity interaction Z-score,[3]; [6],-0.0485 ± 0.1
same,promoter activity interaction Z-score,[3]; [7],0.0791 ± 0.26
same,promoter activity interaction Z-score,[3]; [8],-0.114 ± 0.015
same,promoter activity interaction Z-score,[3]; [9],0.538 ± 0.72
same,promoter activity interaction Z-score,[3]; [10],0.583 ± 0.97
same,promoter activity interaction Z-score,[3]; [11],0.542 ± 0.91
same,promoter activity interaction Z-score,[3]; [12],0.336 ± 0.25
same,promoter activity interaction Z-score,[4]; [13],-0.706 ± 0.049
same,promoter activity interaction Z-score,[4]; [14],-0.479 ± 0.52
same,promoter activity interaction Z-score,[4]; [15],-0.423 ± 0.84
same,promoter activity interaction Z-score,[4]; [16],-0.991 ± 0.75
same,promoter activity interaction Z-score,[4]; [17],0.000824 ± 0.27
same,promoter activity interaction Z-score,[4]; [18],-0.0931 ± 0.19
same,promoter activity interaction Z-score,[4]; [19],-0.00328 ± 1.2
same,promoter activity interaction Z-score,[4]; [20],0.557 ± 0.39
same,promoter activity interaction Z-score,[4]; [5],-0.22 ± 0.98
same,promoter activity interaction Z-score,[4]; [6],-0.201 ± 0.28
same,promoter activity interaction Z-score,[4]; [7],0.646 ± 0.087
same,promoter activity interaction Z-score,[4]; [8],-0.226 ± 0.84
same,promoter activity interaction Z-score,[4]; [9],-0.114 ± 0.25
same,promoter activity interaction Z-score,[4]; [10],0.0123 ± 0.63
same,promoter activity interaction Z-score,[4]; [11],0.966 ± 0.27
same,promoter activity interaction Z-score,[4]; [12],0.526 ± 0.79
